Screens as filed in PubChem.
Wnt act – Wnt/beta-catenin pathway activators, primary screen, cell-based, plate reader, single point; Wnt/beta-catenin reporter cell assay, activator; activation, % at 9.35 µM; actives 1.2% (n = 300,000); in the data active means activation above about 30%, passing the limit was not always enough;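 further: 0% = neutral control wells and 100% = positive control wells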
INS-1E GSIS act – GLuc luminescence reporter in INS-1E cells, primary screen for activators of glucose-dependent secretion of insulin. activation, % at 16.6 µM. INS-1E GLuc reporter insulin secretion, 2-3 h. actives 0.61% (n = 370,000). AID 743287, 2014;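 active means lowest replicate activation of at least 40%, so every replicate reaches that level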;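 further: 0% = median of neutral control wells and 100% = median of IBMX positive control wells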
HIV Env fusion – inhibitors of HIV-1 Env-driven cell-cell fusion, primary screen, HeLa-JRFL effector, CEM21 target cells, luciferase. inhibition, % at 12.3 µM. actives 1.1% (n = 360,000);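 active means mean replicate inhibition score of at least 50 and every replicate individually at or above 50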;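 further: 0% = plate neutral controls and 100% = maraviroc near 300 nM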
CFTR F508del cor – F508del CFTR correction, initial screen, CFBE line, single point | AID 720511, 2013 | CFBE cells, YFP halide quenching; stimulated with forskolin plus potentiator P3; % fluorescence drop versus neutral controls | activity (quench increase), % at 7.58 µM | actives 0.36% (n = 350,000);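 active means mean added fluorescence quench of at least 8% versus neutral control, with both replicates also reaching 8%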;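 further: cells transiently co-express mutant CFTR-F508del with the halide-sensitive YFP; corrector assay measuring rescue of mutant channel to the surface after 24 h compound exposure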
MITF act – activators of MITF-driven TRPM1 promoter reporter, primary screen, cell-based, SK-MEL-5, luciferase, single point; activation, % at 12.5 µM; actives 0.75% (n = 300,000); SK-MEL-5 TRPM1-promoter luciferase, 24 h; % of positive control, neutral wells = 0;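 active means mean activation of at least 80% with every replicate also reaching 80%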;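 further: 0% = neutral control wells and 100% = parthenolide positive control wells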
Numbers without * were called inactive; u = inconclusive; x = no result given; [ ] = dose if it differs, or a comment. Sampled rows, rich in hits. Any-hit rate of the full collection: about 2.7%.

SMILES	Wnt act	INS-1E GSIS act	HIV Env fusion	CFTR F508del cor	MITF act
NC(CO)c1csc(Nc2ccc(C(F)(F)F)cn2)n1 (stereo not given)	-0.1	0.2	-10.9	-2.2	x
CCCCCCSc1ccc(-c2nc3ccc(C)cn3c2NCc2ccccc2)cc1	-3.4	-5.8	u	2.9	10.3
O=C(C[C@H]1C[C@H]2c3cc(NC(=O)Cc4ccncc4)ccc3O[C@H]2[C@@H](CO)O1)NCc1ccncc1	x	-0.2	93.4*[16.7 µM]	-0.6	x
CCc1nc2ccc(C(=O)NCCc3ccco3)cc2nc1CC	x	x	x	x	87.4*
COc1ccccc1C(=O)N1C[C@H]2[C@@H](c3ccccc31)[C@H](CO)N2C(=O)C1CCCC1	x	-9.1	x	4.8	x
COc1ccc(-c2ccc(C(=O)C3CC3)cc2)cc1	26.8	-5.9	-68.2	x	106.7*
CCCCc1c(-c2ccc(F)cc2F)ncn1CCc1ccccc1OC	-6.6	119.6*	16.5	0.6	x
Cc1cc2sc3nc(=O)n(-c4ccccc4)c(=O)n3c2cc1C	70.6*	4.6	-50.7	-3.2	x
CCN1[C@@H]2c3ccc(C4=CCCCC4)c(=O)n3C[C@@H]2[C@@H](CO)[C@@H]1C(=O)NCc1cccc(OC)c1	x	-2.4	x	1.7	x
COc1ccccc1S(=O)(=O)N[C@@H]1C=C[C@H](CC(=O)N2CCCCC2)O[C@@H]1CO	x	28.1	19.1[16.7 µM]	0.3	x
Cc1ccc(C(=O)NN2C(=O)C3C4c5ccccc5C(c5ccccc54)[C@@H]3C2=O)cc1 (stereo not given in full)	x	-21.4	-38.0	x	16.0
NCC[C@H]1CC[C@@H](NC(=O)C2CCCC2)[C@H](CO)O1	x	16.0	-10.0[16.7 µM]	-0.6	x
COc1cc2c(cc1OC)C(C)N(Cc1ccc3c(c1)OCO3)CC2 (stereo not given)	0.1	3.8	x	-2.4	-4.1
COc1ccc2ccccc2c1/C=N/Nc1ccc(Cl)c(C(=O)O)c1	2.3	28.1	-23.0	1.7	26.8
Cc1noc(C)c1NC(=O)N(C)C[C@@H]1Oc2ccc(NS(=O)(=O)c3ccccc3)cc2CC(=O)N([C@H](C)CO)C[C@@H]1C	x	9.5	-3.4[16.7 µM]	-2.4	x
Cc1ccc(NC(=O)[C@@H](Cc2ccccc2)NC(=O)[C@H]2O[C@@H](n3ccc(=O)[nH]c3=O)[C@H](O)[C@@H]2O)cc1C	-2.0	51.4*	9.5	-0.8	x
CCCN1C[C@H](C)[C@H](OC)CN(C)C(=O)c2cc(NS(=O)(=O)c3cn(C)cn3)ccc2OC[C@H]1C	x	-5.5	x	0.5	x
O=C(Nc1nc2ccc(F)cc2s1)C1CCCO1 (stereo not given)	x	x	-99.0	x	112.2*
O=C(CN1CCOCC1)Nc1ccc(C2CCCCC2)cc1	31.0*	x	-14.5	x	42.5
O=C(/C=C/c1ccc2c(c1)OCO2)c1ccc(F)cc1	27.2	-10.8	-45.3	-0.4	62.4
C[C@@H]1CCCCO[C@@H](CN(C)Cc2ccc(Cl)c(Cl)c2)[C@H](C)CN([C@H](C)CO)C(=O)c2cc(NC(=O)NC3CCCCC3)ccc2O1	x	6.4	72.4*[16.7 µM]	0.6	x
NC(=O)c1ccc(OCc2ccccc2)nc1	2.3	24.5	x	-2.6	87.9*
Cc1ccc(-c2[nH]nc3c2C(c2cccnc2)C(C#N)=C(N)O3)cc1 (stereo not given)	2.2	78.1*	24.2	x	-11.5
N#Cc1ccc(-c2csc(NC3=NCCCCC3)n2)cc1	u	9.6	9.7	-2.2	9.2
C[C@@H]1CCCCO[C@@H](CN(C)C(=O)NC2CCCCC2)[C@H](C)CN([C@H](C)CO)C(=O)c2cc(NS(=O)(=O)c3ccc(F)cc3)ccc2O1	x	-27.3	-16.9[16.7 µM]	3.6	x
SMILES	Wnt act	INS-1E GSIS act	HIV Env fusion	CFTR F508del cor	MITF act
O=C(C[C@@H]1CC[C@@H]2[C@H](COC[C@H](O)CN2C(=O)c2ccccn2)O1)NC1CCC1	x	2.7	x	1.7	x
C[C@H](CO)N1C[C@H](C)[C@H](CN(C)C)Oc2ccc(NS(=O)(=O)c3ccc(Cl)cc3)cc2CC1=O	x	-9.5	x	-2.3	x
Cc1cc(C)n(Cc2ccc(NC(=O)c3ccc(COc4ccccc4Br)cc3)cc2)n1	x	5.1	78.7*	x	-8.6
CNC[C@H]1Oc2ccc(NC(C)=O)cc2C(=O)N(C)C[C@@H]1C	x	13.7	x	x	x
C[C@@H]1CN([C@H](C)CO)C(=O)c2cc(NC(=O)NC3CCCCC3)ccc2O[C@@H](C)CCCCO[C@@H]1CN(C)Cc1ccc(Cl)c(Cl)c1	x	1.8	13.3[16.7 µM]	2.2	x
Fc1ccc(CNC(=S)Nc2cccc(C(F)(F)F)c2)cc1	-0.6	-29.2	x	x	0.8
S=C(c1ccc(-c2cccc(Cl)c2)o1)N1CCOCC1	-2.6	-12.2	x	-1.5	139.3*
C[C@@H]1CCCCO[C@@H](CN(C)C(=O)Nc2ccc3c(c2)OCO3)[C@H](C)CN([C@@H](C)CO)C(=O)c2cc(NC(=O)c3ccncc3)ccc2O1	x	-7.9	-14.4[16.7 µM]	0.8	x
O=C(C[C@@H]1C[C@@H]2c3cc(NC(=O)Cc4ccncc4)ccc3O[C@@H]2[C@H](CO)O1)NCc1ccccc1	x	-1.5	1.8[16.7 µM]	-0.7	x
CC(C)CC(=O)N1CC=CC[C@@H](c2ccc(Cl)cc2)N(Cc2ccc(Cl)cc2)C(=O)[C@@H]1Cc1ccccc1	-12.0	-20.6	75.6*	-1.9	2.3
O=C(/C=C/Nc1ccc(Oc2ccccc2)cc1)c1ccco1	58.6*	-17.2	-152.8	0.6	75.5
CCOC(=O)C1CCN(C(=O)c2ccc3c(c2)C(=O)N(c2ccccc2C)C3=O)CC1	1.1	-2.7	85.2*	-2.3	1.7
O=C(Nc1ccc(NC(=O)C2CC2)nc1)c1cnccn1	48.6*	6.9	-7.3	0.8	5.9
CCOC(=O)c1sc(NC(=O)Nc2ccc(Cl)cc2)cc1C	15.5	x	74.5*	x	33.4
COC(=O)c1ccc(S(=O)(=O)N2CCc3ccccc32)cc1	-0.2	4.4	-11.0	12.4*	x
C[C@H](CO)N1C[C@H](C)[C@@H](CN(C)C(=O)c2ccccc2)OCCCC[C@H](C)Oc2ccc(NS(=O)(=O)c3ccccc3)cc2C1=O	x	5.5	-74.8[16.7 µM]	3.9	x
C[C@@H]1CN([C@H](C)CO)C(=O)c2c(c3ccccc3n2C)-c2ccccc2CO[C@@H]1CN(C)S(=O)(=O)c1cccc(F)c1	x	-31.4	95.2*[16.7 µM]	3.6	x
N#CCCN(C(=O)COC(=O)c1cc(=O)c2ccccc2o1)c1ccccc1	-0.6	-1.1	-1.4	12.9*	6.9
C[C@H]1CN([C@@H](C)CO)C(=O)Cc2cc(NS(C)(=O)=O)ccc2O[C@H]1CN(C)C(=O)Nc1cccc2ccccc12	x	-4.5	13.7[16.7 µM]	0.0	x
